The whole screen tested about 420,000 compounds, of which about 64,000 (15%) were called active. Another 27% or so got no clear call; they are omitted. Not all results are given here. A number with no mark means an inactive call. Calls come from the whole dose curve; as a rule, active = well fitted inhibition curve with a large enough effect; inconclusive = small, poorly fitted or top-dose-only effect; inactive = flat fitted curve, though single readings scatter.
Test: qHTS for Inhibitors of human tyrosyl-DNA phosphodiesterase 1 (TDP1): qHTS in cells in absence of CPT; note: nearly all actives have a fitted effect of over 55% in size
Conditions: DT40 Tdp1-/- hTDP1 cells, no CPT, ATP luminescence, 48 h; activity change, negative = growth inhibition: at 46.2 µM (top of the series)
Method in brief: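 Growth kinetics read by CellTiter-Glo luminescence after ≥48 hr at 37 °C. Cells: DT40 Tdp1-/- stably carrying human TDP1, 400 per well, compound exposure in the absence of CPT (DMSO vehicle).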
In the case of `O=C(Nc1ccccc1C(F)(F)F)c1cc(-c2ccc(O)cc2)on1`, the “activity change, negative = growth inhibition” value is reported as -22.7%. In the case of `CN(Cc1ccco1)c1cc(-c2ccccc2C(F)(F)F)ncn1`, the “activity change, negative = growth inhibition” value is reported as -21.6%. With `COc1ccccc1OCCNC(=O)C(CCSC)NC(=O)COc1ccccc1` (centres undefined) the “activity change, negative = growth inhibition” value was 12.3%. With `Cc1nnc(SCc2cc(=O)c3cc(F)ccc3[nH]2)n1C` the “activity change, negative = growth inhibition” value was 12%. For `O=C(Cn1ncc2c3ccccc3n(Cc3ccccc3)c2c1=O)NC1CCCCCC1`, the Potency was 3.66 µM (active). For `CCc1ccnc(NC(=O)Nc2ccc(OCc3ccccc3)cc2)c1`, the “activity change, negative = growth inhibition” value was -9.03%. With `O=C(NNS(=O)(=O)c1ccccc1C(F)(F)F)c1cc2ncc(C(F)(F)F)cc2s1` the “activity change, negative = growth inhibition” value was -18.1%. With `Cc1ccc(-c2csc(C(C#N)=C(O)CN3CCN(C(=O)c4ccco4)CC3)n2)cc1` the “activity change, negative = growth inhibition” value was -14%. With `CC(C)[C@H](NC(=O)N1CC(=O)Nc2ccccc21)C(=O)N[C@@H](Cc1c[nH]c2ccccc12)C(=O)O` the “activity change, negative = growth inhibition” value was 0.876%. With `Cc1sc2nc(SCC(N)=O)n(C)c(=O)c2c1C` the “activity change, negative = growth inhibition” value was -15.2%. In the case of `COc1ccc(S(=O)(=O)N2CCC(C(=O)N3CCOCC3)CC2)cc1OC`, the “activity change, negative = growth inhibition” value is reported as -12%. For `COC(=O)C(Cc1c[nH]c2ccccc12)NC(=O)CCNC(=O)c1ccco1` (centres undefined), the “activity change, negative = growth inhibition” value was -2.46%. With `O=C(CSc1nc2ccccc2[nH]1)N/N=C/C=C\c1ccccc1[N+](=O)[O-]` the Potency was 20.6 µM (active). For `COc1ccc2cc(C(=O)O)n(CC(=O)c3ccccc3)c2c1`, the “activity change, negative = growth inhibition” value was 12.2%. For `O=S(=O)(NC(=S)Nc1ccccc1)c1ccc(F)cc1`, the “activity change, negative = growth inhibition” value was -14.4%. With `CC1(C(=O)NCc2cccc3ccccc23)CCN1Cc1ccc(-c2ccccc2)o1` (centres undefined) the Potency was 13 µM (active). With `COc1ccc(N2C(=O)CC(Sc3n[nH]c(-c4ccc(C)cc4)n3)C2=O)cc1` (centres undefined) the Potency was 10.3 µM (active). With `COC(=O)[C@@H]1C[C@@]2(O)[C@@H](O)[C@@H](O)[C@@H](O)C[C@H]2N1Cc1ccc(C)s1` the “activity change, negative = growth inhibition” value was -22.7%. With `C/C(=N/OC(=O)c1ccc(Br)cc1)c1ccc(C)cc1` the “activity change, negative = growth inhibition” value was 4.62%. With `Cc1cc(N)n2nc(-c3ccc(C(C)(C)C)cc3)cc2n1` the Potency was 25.9 µM (active). In the case of `COc1ccc(S(=O)(=O)N(C)CC(=O)N2CCCC2)cc1`, the “activity change, negative = growth inhibition” value is reported as 4.23%. In the case of `CC1CCCC(NC(=O)CN2CCN(Cc3ccc(Cl)cc3)C2=O)C1C` (centres undefined), the Potency is reported as 23.1 µM (active). For `COc1ccc(S(=O)(=O)NC(C)C(=O)Nc2cccc([N+](=O)[O-])c2)cc1` (centres undefined), the “activity change, negative = growth inhibition” value was -25.6%. For `CC1(C(=O)NS(=O)(=O)Cc2cccc(Cl)c2)CCN1C(=O)Cc1ccccc1` (centres undefined), the “activity change, negative = growth inhibition” value was -22.5%. For `CCCC1CCC(=NNC(=S)NCCc2ccccc2)CC1` (centres undefined), the Potency was 7.31 µM (active). For `CCCCn1c(N)c(N(CCC(C)C)C(=O)c2ccc(COc3ccccc3)o2)c(=O)[nH]c1=O`, the “activity change, negative = growth inhibition” value was -8.96%. With `Cc1ccc(C(=O)O)cc1N1C(=O)CCCC1=O` the “activity change, negative = growth inhibition” value was -2.9%. With `COc1ccc(-c2csc(NC(=O)c3ccc(N4C(=O)CCC4=O)cc3)n2)cc1OC` the “activity change, negative = growth inhibition” value was -23%. In the case of `Cc1ccc(CNC(=O)Cn2cnc3c(NCc4ccccc4)ncnc32)o1`, the Potency is reported as 8.2 µM (active). For `Cc1ccc(N2CC(C(=O)Nc3ccc(N(C)C)cc3)CC2=O)cc1Cl` (centres undefined), the “activity change, negative = growth inhibition” value was -9.28%. For `NS(=O)(=O)c1ccc2nc(NC(=O)C3=COCCO3)sc2c1`, the “activity change, negative = growth inhibition” value was 6.91%. For `Cc1cc(=O)oc2c(C)c(OCC(=O)NCCc3ccc(S(N)(=O)=O)cc3)ccc12`, the “activity change, negative = growth inhibition” value was 2.29%. In the case of `Cc1cccc(NC(=O)c2cccc(C(=O)Nc3cccc(C)c3C)n2)c1C`, the “activity change, negative = growth inhibition” value is reported as -7.12%. With `CC1CC(C)(C)NC(=S)N1CCC(=O)N1CCN(Cc2ccccc2)CC1` (centres undefined) the “activity change, negative = growth inhibition” value was -5.4%. For `CCCCN1CCNC1=S`, the “activity change, negative = growth inhibition” value was -4.02%. For `Cc1ccc(S(=O)(=O)NC[C@H]2O[C@@H](n3cnc4c(N)ncnc43)[C@H](O)[C@@H]2O)s1`, the “activity change, negative = growth inhibition” value was -16.2%. With `O=c1oc2ccc(C#CC3(O)CCCCC3)cc2cc1-n1cc(-c2ccsc2)nn1` the “activity change, negative = growth inhibition” value was -28.1%. With `CC(C)(C)OC(=O)C[C@@H]1C/C=C\C[C@@H](CC(=O)N[C@H](CO)Cc2ccccc2)C(=O)NC[C@@H](c2ccccc2)OC1=O` the Potency was 20.6 µM (active). For `CCOC(=O)C1(Cc2cccc(OC)c2)CCCN(C(=O)CCSC)C1` (centres undefined), the “activity change, negative = growth inhibition” value was -24.5%. For `CC(C)(C)Cc1c(C2CCCCC2)nc2ccc(Br)cn12`, the “activity change, negative = growth inhibition” value was -19.5%. For `Cc1sc2c(c1C)c(=O)n(-c1ccccc1)c1nncn21`, the “activity change, negative = growth inhibition” value was -26.5%. For `Cc1ccc(S(=O)(=O)N/N=C(\c2ccccc2)C2CC2)cc1`, the Potency was “inactive”. With `CCCCNc1nc2c(c(=O)n(C)c(=O)n2C)n1Cc1cccc(OC)c1` the Potency was 1.84 µM (active). For `CC(C)(C(=O)N1CCC1(C)C(=O)NS(=O)(=O)c1ccc(Br)cc1)c1ccccc1` (centres undefined), the “activity change, negative = growth inhibition” value was -10.3%. With `CCC(C)[C@H](NC(=O)N1CCn2c1nc1ccccc12)C(=O)NCc1ccc(OC)cc1` (some centres undefined) the Potency was 16.4 µM (active). In the case of `CS(=O)(=O)N1CCCC(C(=O)N2CCOCC2)C1` (centres undefined), the “activity change, negative = growth inhibition” value is reported as -15.6%. In the case of `C=CCNC(=O)CCCOc1cccc(C)c1`, the “activity change, negative = growth inhibition” value is reported as -0.741%. In the case of `O=C(NCCCN1CCOCC1)C1CCCN(S(=O)(=O)N2CCCCC2)C1` (centres undefined), the “activity change, negative = growth inhibition” value is reported as 32.6%. In the case of `CN(C)S(=O)(=O)c1ccc(N2CCCC2)c(C(=O)NCc2ccccc2)c1`, the “activity change, negative = growth inhibition” value is reported as -10.8%.
% is set by controls: 0 for no effect and ±100 for the full control effect; potency is the fitted concentration of half-maximal effect.
